The record followed here is PubChem BioAssay (NCI).

Each structure is given as a SMILES string. This is part of a sample that, as a whole, favours compounds with a hit. Of some 83,000 tested, about 20% had one in any assay.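 Method: cells in 96-well plates; compound added at one concentration; 48 h incubation; percent growth measured; values under 10 scored active.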 A number with no mark means an inactive call. Calls of active or inactive are those of the source.

This experiment relates to SNB-75 CNS. Briefly: NCI-60 one-dose screen, 48 h (100 = growth as untreated, 0 = no growth, -100 = all killed). Conditions: 10 µM unless noted. How it is done: Growth inhibition of the SNB-75 human tumor cell line is measured as a screen for anti-cancer activity. Cells are grown in 96 well plates and exposed to the test compound for 48 hours. Compounds are tested at a single concentration, which is 10^-5 M for most compounds. The reported endpoint is percent growth (GI% or GIPRCNT), where numbers from 0 - 100% represent growth inhibition, and numbers from -100% - 0 represent cell death. For example, a value of 40 represents 60% growth inhibition. A value of 0 means no net growth occurred over the course of the experiment. A value of -40 indicates 40% of cells at the beginning of the experiment died by the end of the experiment. A value of -100 means all cells are dead at the end of the experiment.
NCI-60 Human Tumor Cell Lines Screen was performed using the standard one-dose NCI protocol, which is described in more detail at https://dtp.cancer.gov/discovery_development/nci-60/default.htm.
Compounds with GIPRCNT values below 10 were considered active. Activity score was based on GIPRCNT using the following formula: […]
Score is 0 for GIPRCNT values of 100 or above, 50 for GIPRCNT values of 0, and 100 for GIPRCNT values of -100.
Consider `COc1cc(/C=C2\C(=O)N(c3c(Cl)cccc3Cl)c3ccccc32)cc(OC)c1O`, for which the growth is 61.7%.
Consider `C[C@@H](Oc1cc(-c2cnn(C3CC4(CCCNC4)C3)c2)cnc1N)c1c(Cl)ccc(F)c1Cl` (stereo not given in full), for which the growth is 10.3%.
Turning to `CN1CCC(OC2c3ccccc3CCc3ccccc32)CC1`, the growth was 65.7%.
With `O/N=C/c1cccs1`, the growth is 94.3%.
`O=C1NC(=O)C2(CCCC2C(=O)O)N1` (stereo not given): the growth was 83.4%.
As for `N#Cc1c(O)c2c(c(O)c1C#N)C(=O)c1ccccc1C2=O`, the growth is 145%.
The value for `C=C(C)COC(=O)c1ccccc1C(=O)OCC1(C)CO1` (stereo not given) was 92.9%; that for `CCOC(=O)n1cc(C2=C(c3cn(C)c4ccccc34)COC2=O)c2ccccc21` was 26.4%.
In the case of `O=C1c2ccccc2C(=O)c2c(Nc3ccc(CCO)cc3)ccc(O)c21`, the growth is 64.3%.
For the compound `COc1cccc(Nc2nc(NCCO)c3ccccc3n2)c1`, the growth is 63.7%.
`Nc1nc(-c2ccnc(Cl)c2)nn1-c1nc2ccccc2s1`: the growth is 103%.
As for `Oc1cccc(Nc2nc(-c3ccccn3)cs2)c1`, the growth was 94.3%.
The value for `CCN(CC)c1ccc(/C=C(\C#N)c2cc3ccccc3[nH]2)cc1` was 55.2%.
`Cc1nc2cc(Nc3nc(NCCO)nc(Nc4ccc(F)cc4)n3)ccc2n1Cc1ccccc1`: the growth is 102%.
With `COc1cc(OCc2cccc(-c3ccc(C(O)c4nccs4)cc3)c2C)cc(OC)c1C=O` (stereo not given), the growth is 69.6%.
Take `COc1ccccc1/C=C/C(=O)/C=C/c1ccccc1O`: the growth is 31.3%.
Turning to `Cc1c(C(=O)Nc2nc(-c3ccccc3)cs2)nnn1-c1ccccc1Br`, the growth is 67.8% [50 µM].
The value for `Cc1nc2ccc(Cl)cc2n1C` was 103%; that for `O=C(CCc1nnc2sc(-c3ccccc3)nn12)c1nc2ccccc2[nH]1` was 83.9%.
As to `O=C(NCc1ccco1)C1CCN(S(=O)(=O)c2ccc(Cl)cc2)CC1`, the growth was 72.2%.
In the case of `c1ccc(-c2n(Cc3ccc4ccccc4n3)c3ccccc3[n+]2Cc2ccc3ccccc3n2)cc1` it was -21.5% (active); in that of `COc1ccc(C2SC(C)C(=O)N2CCc2cccs2)cc1OC` (stereo not given), 69.1%; in that of `CCN(CC)c1ccc2c(c1)OS(=O)(=O)N=C2`, 87.9%.
With `O=C(CCCCCCC(=O)Nc1ccc2c(c1)/C(=C/c1ccc[nH]1)C(=O)N2)NO`, the growth is 53%.
On to `COC(=O)/C=C1/CCC2C3CCC4=CC(=O)C(Br)CC4(C)C3C(=O)CC12C` (stereo not given), for which the growth is 70.8%.
Consider `COc1cc(-c2ccc3cc(OC)c(OC)c(OC)c3c2)cc(OC)c1OC`, for which the growth was 49.1%.
Take `COc1c(Cl)ccc2c(-c3nc4cc(Cl)c(F)cc4s3)cc(=O)oc12`: the growth was 69.3%.
In the case of `Cc1ccc(N(CSc2ccc(Cl)cc2)CSc2ccc(Cl)cc2)cc1` it was 106%; in that of `CSc1nnc(-c2sc3nnc(-c4ccccc4)c(-c4ccccc4)c3c2O)o1`, 78.4%; in that of `CS(=O)(=O)Nc1cccc(C(=O)NCc2ccc(N3CCOCC3)cc2)c1`, 68.2%.
As for `CCN1C(=O)C2(Nc3ccccc3S2)c2cc(C)ccc21` (stereo not given), the growth is 76.2%.
Take `COc1cccc(C2CC(=O)Nc3cc4c(cc32)CCC4)c1OC` (stereo not given): the growth was 35.3%.
Turning to `CCCCCCCC/C=C\CCCCCCCCOc1cccc(CC(=O)NCC[N+](C)(C)C)c1`, the growth is 59.1%.
In the case of `O=C1N/C(=C\c2ccccc2)c2ncccc21`, the growth was 91.8%.
`CC(C)(C)CC(C)(C)N(CSc1ccc(Cl)cc1)CSc1ccc(Cl)cc1`: the growth was 49.6%.
With `ONc1nc(NO)c2[nH]cnc2n1`, the growth is 88.6%.
As to `O=c1[nH]c(-c2ccncc2)nc2sc3c(c12)CCCCCC3`, the growth is 33.8%.
In the case of `CCCCCCCCCCCCSC1=CC(=O)C=CC1=O`, the growth was 44.9%.
The value for `O=C1c2ccccc2-c2cn(Cc3ccccc3)c3cccc(c23)C1c1cccnc1` (stereo not given) was 23.2%.
Regarding `Cc1nc2cc(Nc3nc(Cl)nc(Nc4ccc(F)cc4)n3)ccc2n1Cc1ccccc1`, the growth is 90%.
